Hits are enriched below; roughly 18% of the tested compounds scored in any of these assays.
HepG2 viability – qHTS for Inhibitors of TGF-b: Cytotox Counterscreen | HepG2 CAGA-GFP viability, ATP luminescence, 18 h | AID 588856, 2011 | 0.76% of 410,000 active | Potency, µM (series often up to 46.1 µM), for inactives: at the top dose activity change, negative = cytotoxicity, most hits filed as cytotoxic; also: potency is read from the fitted curve at half-maximal effect
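HepG2 CAGA-GFP cells (1000/well, DMEM with 1% FBS) received compound, then TGF-beta at 500 pg/mL final, and were incubated 18 hours at 37 degrees C. Viability was read by CellTiter-Glo luminescence. Media-only wells were set as complete cell-killing and DMSO as no toxicity.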
TDP1 block – qHTS Assay for Inhibitors of Tyrosyl-DNA Phosphodiesterase (TDP1); Tyrosyl-DNA phosphodiesterase 1 (Homo sapiens), Q9NUW8; recombinant TDP1, AlphaScreen DNA substrate cleavage; Potency, µM (titrated, usually from 130 µM), for the others: at the top dose activity change, negative = inhibition, hits mostly inhibitors; 0.28% of 350,000 active; also: potency is read from the fitted curve at half-maximal effect; % is scaled to controls: 0 for no effect and ±100 for the full control effect; nearly all actives have a fitted effect of over 40% in size
Target sequence (Q9NUW8 whole entry, looked up): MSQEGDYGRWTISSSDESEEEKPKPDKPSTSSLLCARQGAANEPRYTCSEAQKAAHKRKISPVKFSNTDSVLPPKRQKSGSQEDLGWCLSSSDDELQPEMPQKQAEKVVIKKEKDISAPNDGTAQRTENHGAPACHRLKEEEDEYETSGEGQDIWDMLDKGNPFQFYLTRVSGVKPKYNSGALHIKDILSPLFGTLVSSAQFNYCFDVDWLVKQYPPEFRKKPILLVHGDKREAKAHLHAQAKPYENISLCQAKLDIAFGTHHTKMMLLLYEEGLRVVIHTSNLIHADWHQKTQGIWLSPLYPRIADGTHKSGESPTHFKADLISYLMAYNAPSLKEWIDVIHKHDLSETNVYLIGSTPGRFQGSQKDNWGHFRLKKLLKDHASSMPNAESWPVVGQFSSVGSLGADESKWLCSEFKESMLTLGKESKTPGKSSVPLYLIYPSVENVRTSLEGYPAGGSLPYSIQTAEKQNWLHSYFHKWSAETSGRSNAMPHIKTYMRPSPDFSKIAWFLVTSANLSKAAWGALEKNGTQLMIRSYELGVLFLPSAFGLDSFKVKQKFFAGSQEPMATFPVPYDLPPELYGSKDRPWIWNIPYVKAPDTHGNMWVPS
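E. coli-derived human Tdp1, 1 nM final. Cpd preinc 15 min RT; substrate 15 nM final, 5 min RT; AS bead mix 10 ug/ml final, 10 min RT. Signal loss = tyrosine-FITC cleavage. No-enzyme wells = max signal.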
IL-1B inflam inh – qHTS for Inhibitors of Inflammasome Signaling: IL-1-beta AlphaLISA Primary Screen; activity change, % at 57.5 µM; AID 743279, 2014; THP-1 LPS/ATP IL-1B secretion, AlphaLISA, 16 h; active compounds read low; 4.7% of 360,000 active; in the data active = activity change below about -50%; inconclusive = mostly about -30% to -49%; also: % is scaled to controls: 0 for no effect and ±100 for the full control effect
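THP-1 cells pretreated 1 hr with compounds (up to 57.5 uM final), then stimulated with LPS (250 ng/mL final) plus ATP (1.25 mM final); secreted IL-1B measured by AlphaLISA after 16 hr, decreased signal indicating inhibition.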
TDP1 cell noCPT – qHTS for Inhibitors of human tyrosyl-DNA phosphodiesterase 1 (TDP1): qHTS in cells in absence of CPT. DT40 Tdp1-/- hTDP1 cells, no CPT, ATP luminescence, 48 h. Potency, µM (top dose mostly 46.2 µM), for the others: at the top dose activity change, negative = growth inhibition, hits mostly inhibitors. 15% of 420,000 active; also: potency is read from the fitted curve at half-maximal effect; % is scaled to controls: 0 for no effect and ±100 for the full control effect; nearly all actives have a fitted effect of over 55% in size
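Stably hTDP1-transfected Tdp1-null chicken DT40 cells were treated with library compounds minus camptothecin and grown for at least 48 hr at 37 °C, after which cellular ATP was quantified by luminescence.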
TGFb SMAD3 inh – qHTS for Inhibitors of TGF-b. HepG2 CAGA-GFP TGF-b/SMAD3 reporter, GFP fluorescence, 18 h; TGF-beta stimulated, 500 pg/mL final. Potency, µM (doses to about 46.1 µM), for the others: at the top dose activity, negative = inhibition, most hits filed as inhibitors. 1.2% of 410,000 active; also: potency is read from the fitted curve at half-maximal effect; % is scaled to controls: 0 for no effect and ±100 for the full control effect; nearly all actives have a fitted effect of over 65% in size
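Using HEPG2 CAGA-GFP reporter cells at 1000 cells/well, we pinned test compounds, stimulated with recombinant TGF-beta (500 pg/mL final) and measured total well GFP after 18 h.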
TDP1 cell CPT – qHTS for Inhibitors of human tyrosyl-DNA phosphodiesterase 1 (TDP1): qHTS in cells in presence of CPT. chicken DT40 Tdp1-/-;hTDP1 cells + 20 nM CPT, ATP luminescence, 48 h. Potency, µM (doses to about 46.2 µM), without a hit: at the top dose activity change, negative = growth inhibition, actives largely listed as inhibitors. 12% of 420,000 active. AID 686979, 2013; also: potency is read from the fitted curve at half-maximal effect; % is scaled to controls: 0 for no effect and ±100 for the full control effect; nearly all actives have a fitted effect of over 55% in size
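Chicken DT40 Tdp1-/- cells complemented with human TDP1, 400 cells/well, exposed to compounds plus 20 nM camptothecin for at least 48 h at 37 C; viability read as ATP content by CellTiter-Glo luminescence.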
Active calls of the source: *; ? = inconclusive; . = no result shown; [ ] = dose if it differs, or a comment. Unless noted, calls follow the shape of the dose curve; as a rule, active = well fitted curve in the direction sought with a large enough effect; inconclusive = small, poorly fitted or top-dose-only effect, or another doubt; inactive = no such curve, though single readings can be large; an effect the other way counts as inactive or inconclusive.

SMILES	HepG2 viability	TDP1 block	IL-1B inflam inh	TDP1 cell noCPT	TGFb SMAD3 inh	TDP1 cell CPT
CC1(C(=O)NCc2ccco2)Cc2c(-c3ccc(C(N)=O)cc3)ccnc2O1 (configuration not stated)	-2%	.	52	3.7µM*	6%	4.1µM*
O=C(NCCN1C(=O)S/C(=C\c2ccc(F)cc2)C1=O)C1CCN(S(=O)(=O)c2cccs2)CC1	33%	-4%	19	10µM*	12%	12µM*
COc1cccc(-c2cnc3c(NC(C)=O)cc(-c4cccc(C(=O)NCCN(C)C)c4)cn23)c1	13µM*	.	-27	18µM*	?	?
CC(NC(=O)Nc1cccc(Cl)c1)C(c1cccs1)N1CCCC1 (configuration not stated)	-20%	-7%	-54*	?	0%	-5%
CCOc1cc(/C=C/c2cccc[n+]2C)ccc1O	33%	.	6	15%	7%	2%
COCCNC(=O)C1CCCN(C(=O)c2sccc2C)CC1 (configuration not stated)	-1%	.	28	-4%	3%	0%
CC1CCN(Cc2c(C(=O)N/N=C/c3ccccc3O)nnn2-c2nonc2N)CC1	-12%	1%	91	7.3µM*	-26%	8.2µM*
CC(C)Cn1cnc2c(Sc3c([N+](=O)[O-])ncn3C)nc(N)nc21	-1%	.	-101*	?	?	?
CC1CC(C)C(=NNC(N)=O)C(C(O)CC2CCC(=O)NC2=O)C1 (configuration not stated)	-2%	.	-17	2.3µM*	?	1.6µM*
COc1ccc(O)c(-c2nc(N)nc(N)n2)c1	-53%	0%	-98*	18µM*	?	16µM*
CCN1CCN(S(=O)(=O)c2ccc(C(=O)Nc3sc4c(c3C(N)=O)CCN(CC)C4)cc2)CC1	-15%	2%	-14	-18%	7%	?
COc1ccccc1C(=O)N(C)c1nnc(-c2ccccc2)s1	0%	0%	?	?	-8%	?
CC[C@]12c3[nH]c4ccccc4c3CCN1C(=O)C(CC(=O)NCCc1ccccn1)C[C@@H]2C(=O)N1CCN(C(=O)c2ccco2)CC1 (some centres not stated)	-4%	1%	34	1%	0%	-17%
Cc1ccc(S(=O)(=O)N2CCC(C(=O)N3CCN(Cc4ccccc4)CC3)CC2)cc1	-16%	3%	7	?	-3%	21µM*
O=C(NCCCN1CCOCC1)c1ccc(Sc2cccc(Cl)c2)c([N+](=O)[O-])c1	-22%	4%	?	21µM*	-15%	?
CCCCc1ccc(NC(=O)CSc2nc(=O)n(CCN(CC)CC)c3c2CCC3)cc1	-27%	.	-80*	?	-1%	?
Cc1[nH]c2ccccc2c1C(=O)CSc1nc2ncc(Cl)cc2[nH]1	-42%	5%	30	?	?	13µM*
O=C(CCCn1c(=O)c2ccccc2n(CC(=O)Nc2ccc(F)cc2F)c1=O)NCc1ccccc1Cl	-4%	5%	.	?	-50%	16µM*
O=C(Nc1cccc2c1CCCC2)c1cc(C2CCCCN2C(=O)c2cccs2)on1 (configuration not stated)	-18%	.	17	8.2µM*	-5%	8.2µM*
O=C(Cc1ccc(-c2ccccc2)cc1)Nc1ccccn1	-88%	-6%[0.0935 µM]	-69*	?	?	1%
O=C(Cn1ccc2ccccc2c1=O)NCCC(=O)N1CCN(c2cccc(Cl)c2)CC1	-20%	6%	6	?	-11%	15µM*
CN(Cc1cccc(F)c1)C(=O)c1ccc(S(=O)(=O)N2CCCCCC2)cc1	-30%	0%	-66*	?	?	?
CCOC(=O)C1(CCCc2ccccc2)CCN(C(=O)c2cnn(CC)c2)CC1	-16%	-3%	-24	18µM*	-2%	26µM*
NC(=NCc1ccccc1)NN=Cc1ccnc2ccccc12	-49%	.	-110*	?	?	21µM*
Cc1ccc2c(c1C)OC(=O)CC2c1ccccc1 (configuration not stated)	11%	-18%	17	11%	17%	23%
SMILES	HepG2 viability	TDP1 block	IL-1B inflam inh	TDP1 cell noCPT	TGFb SMAD3 inh	TDP1 cell CPT
CCN(C(=O)COC(=O)c1cc2c(s1)CCC(C)C2)c1c(N)n(Cc2ccccc2)c(=O)[nH]c1=O (configuration not stated)	-45%	.	-26	?	?	16µM*
Cc1ccc(CC(=O)N(Cc2nc(-c3ccc(C)cc3)no2)C(C)C)cc1	-7%	5%	.	23µM*	?	?
Cc1noc(C)c1S(=O)(=O)N(C)C[C@H]1Oc2ccc(NS(=O)(=O)c3cn(C)cn3)cc2C(=O)N([C@H](C)CO)C[C@@H]1C	-3%	2%	11	-8%	2%	-17%
CCCN(CCC)c1ncnc2c1cnn2-c1ccc(OC)cc1	-34%	0%	-65*	?	0%	?
COc1ccc(Cl)cc1NC(=O)CN(C)S(=O)(=O)c1ccc2c(c1)CCCN2C(C)=O	-27%	7%	.	8.2µM*	?	13µM*
COC(=O)CNC(=O)Cc1c(C)n(C(=O)c2ccc(Cl)cc2)c2ccc(OC)cc12	-4%	4%	23	1%	0%	-25%
CCCCn1c(C(C)NC(=O)CCC)nc2ccccc21 (configuration not stated)	3%	1%	30	18µM*	0%	?
COc1ccccc1C1CN(Cc2cn(C)nc2C)Cc2ccccc2O1 (configuration not stated)	.	.	.	-28%	.	12%[9.04 µM]
CCOC(=O)c1cc2c(ccn2C)n1CC(=O)Nc1ccc(F)cc1	-21%	3%	-25	-21%	-3%	23µM*
COc1cccc(C2=CC(c3ccc(OC)c(OC)c3OC)n3ncnc3N2)c1 (configuration not stated)	-5%	3%	.	?	-7%	?
COc1ccc(NC(=O)C(C)n2nc(-c3cc(C)ccc3C)c3c(c2=O)CCCC3)cc1 (configuration not stated)	-38%	7%	.	?	?	21µM*
CC(c1ccc(N(C)C)cc1)c1ccnc2ccccc12 (configuration not stated)	-22%	.	.	?	-15%	?
Cc1ccc(N=C2NC(=O)/C(=C/c3cccnc3)S2)cc1C	-5%	0%	0	-21%	-23%	-16%
C[n+]1ccccc1/C=C/c1cc(Br)ccc1O	-19%	.	19	-3%	19%	-3%
COc1ccc(C(=O)COC(=O)CNC(=O)c2ccccc2)cc1F	6%	3%	9	-13%	?	3%
C=C1CCC2C(CC2(C)C)C(=O)CCC1O (configuration not stated)	.	-8%[56.1 µM]	.	-12%	.	-16%
COc1cc(C)nc(N2CCCC(C(=O)Nc3ccccc3Br)C2)n1 (configuration not stated)	13%	-5%	51	15%	9%	-4%
COc1ccc(-c2csc(N(CC3CCCO3)C(=O)c3ccccc3)n2)cc1 (configuration not stated)	-14%	-11%	26	?	-7%	?
